# Reference: PubChem BioAssay AID602229 (The Scripps Research Institute Molecular Screening Center, 2012)
# The whole screen tested about 360,000 compounds, of which about 1,300 (0.36%) were called active. For the sample, actives were picked, then their nearest neighbours and some compounds at random. A number with no mark means an inactive call.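 How the source made its calls: active means inhibition above the mean of all tested compounds plus 3 SD (cut at about 70% in these data); inactive means the rest.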
# Target: Photoreceptor-specific nuclear receptor (Homo sapiens) (UniProt Q9Y5X4)
# Assay: NCOR release from NR2E3 in cells – cell-based, luminescence, CHO-S, Gal4-NCOR/VP16-NR2E3, primary screen (AID 602229);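 further: 0% = DMSO with NR2E3 transfected cells and 100% = cells lacking NR2E3 construct; higher means lower luciferase signal from less NR2E3 corepressor binding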
# Details: CHO-S Gal4-NCOR/VP16-NR2E3 two-hybrid, luciferase; at 3.98 µM; active compounds read high
# Photoreceptor-specific nuclear receptor (Homo sapiens), sequence (Q9Y5X4 whole entry, looked up, the tested form may be a part): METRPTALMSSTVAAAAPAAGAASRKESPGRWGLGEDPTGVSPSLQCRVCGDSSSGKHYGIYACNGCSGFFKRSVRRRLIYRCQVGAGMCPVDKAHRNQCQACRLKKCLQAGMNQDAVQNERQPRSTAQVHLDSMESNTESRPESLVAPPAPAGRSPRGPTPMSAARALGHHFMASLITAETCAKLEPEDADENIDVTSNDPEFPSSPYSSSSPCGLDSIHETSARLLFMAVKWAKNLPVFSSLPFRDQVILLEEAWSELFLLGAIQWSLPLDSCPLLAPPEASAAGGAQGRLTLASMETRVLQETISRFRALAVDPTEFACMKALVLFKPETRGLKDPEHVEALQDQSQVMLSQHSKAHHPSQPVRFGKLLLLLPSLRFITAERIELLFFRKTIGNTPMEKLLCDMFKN
row,SMILES,inhibition of corepressor binding
1,COc1cc(C(=O)NCc2ccc(-n3cccc3)cc2)cc(OC)c1OC,11.4%
2,CCOc1ccc(-c2noc(CCC(=O)NC3CCCC3)n2)cc1OC,4.53%
3,Cc1nc2ccccc2c(C(=O)O)c1-c1ccccn1,-21.4%
4,CCOC(=O)N1CCN(C(=O)c2ccc(S(=O)(=O)Nc3cccc(C(F)(F)F)c3)cc2)CC1,78.3% (active)
5,O=S1(=O)CC(N2CCSCC2)CN1Cc1cn(Cc2cccc(Cl)c2)nn1 (stereo unspecified),-19.4%
6,Cc1nc2c(-c3ccccc3)c(C)[nH]n2c(=O)c1Cl,9.97%
7,Cc1ccc(F)cc1NC(=O)Cc1nn(C)c(=O)c2ccccc12,96.1% (active)
8,Cc1ccnc(NC(=O)C2CCN(S(=O)(=O)c3c(C)c(C)cc(C)c3C)CC2)c1,80.9% (active)
9,CCOC(=O)c1sc(C)c2c1NC(C)(c1cccc3ccccc13)NC2=O (stereo unspecified),-1.53%
10,N#Cc1cccc(CSc2nnc(CCCO)n2-c2ccccc2)c1,1.83%
11,CSc1ncccc1C(=O)Nc1nc2ccc(F)cc2s1,47.5%
12,COc1ccc(C(=O)NC2CC(C)(C)Cc3c2cnn3-c2ccccc2C)o1 (stereo unspecified),-34.2%
13,O[C@@H]1C[C@H](c2ccccc2)N(Cc2cccs2)C[C@H]1n1cc(C2CC2)nn1,5.46%
14,Cc1ccc(NS(=O)(=O)c2ccc3c(c2)n(C)c(=O)c(=O)n3C)c(C)c1,10.7%
15,Cc1nc(CNS(=O)(=O)c2ccc(Oc3ccccc3)cc2)cs1,92.4% (active)
16,NS(=O)(=O)c1cc(C(=O)NCCOc2ccccc2)c(Cl)cc1Cl,16%
17,O=C(OC12CC3CC(CC(C3)C1)C2)c1ccc(NCc2cc(O)ccc2O)cc1,91.5% (active)
18,COc1ccc(CCNC(=O)COC(=O)Cc2cc(OC)c(OC)c(OC)c2)cc1,0.01%
19,COc1cc(NS(=O)(=O)c2ccc3ccccc3c2)c2ncccc2c1,48%
20,N#Cc1ccc(COC(=O)Cn2nnc(-c3ccccc3)n2)cc1,19.6%
21,O=C(NCc1ccc(F)cc1F)[C@@H]1CCCN1C(=O)[C@@H]1CCCN1C(=O)c1cccc(Cl)c1,4.78%
22,COc1ccc(S(=O)(=O)N2CCc3ccccc32)cc1C(=O)Nc1cc(S(C)(=O)=O)ccc1Cl,-23.6%
23,Cc1ccc(C(=O)OC2=CC(=O)CC(C)(C)C2)cc1,-13.1%
24,CC(=O)c1ccc(NC(=O)C2CCCN2S(=O)(=O)c2cccs2)cc1 (stereo unspecified),-7.87%
25,O=C1CC(=O)Nc2cc(S(=O)(=O)N3CCN(c4cccc(C(F)(F)F)c4)CC3)ccc2N1,-3.07%
26,CC(C)(C)C(=O)COC(=O)c1cc(S(=O)(=O)N2CCCCC2)ccc1N1CCOCC1,-9.47%
